Source: PubChem BioAssay AID1159580 (chemical genetic matrix, 2015)
Out of some 5,500 compounds screened, about 2,000 (36%) were called active. About 18% were inconclusive and are not listed. Rule as the data show it: active = normalized growth mostly below about 0.91 (no sharp cut-off); inconclusive = no clear call, values can overlap the other calls; inactive = mostly above about 0.92. The list shows a part of the results.

Assay: chemical genetic growth profiling, strain panel (AID 1159580);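 also: tested at 20 µM; growth read once vehicle control cultures reached saturation at 30 °C; 1 = growth at the plate median or of vehicle wells; lower values mean less growth of the strain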
Details: S. cerevisiae deletion strains, growth OD

Measured: normalized growth

C[C@@H]1O[C@H](C[N+](C)(C)C)CS1
inactive: locus YAL040C, strain CLN3, stronger effect = lower value 1.02 | locus YCL061C, strain MRC1 (second series), stronger effect = lower value 1.01 | locus YDR363W, strain ESC2, stronger effect = lower value 1.03 | locus YER002W, strain NOP16, stronger effect = lower value 0.997 | locus YJR075W, strain HOC1, stronger effect = lower value 1.02 | locus YMR263W, strain SAP30, stronger effect = lower value 1.01 | locus YNL153C, strain GIM3, stronger effect = lower value 1.01 | locus YNL175C, strain NOP13, stronger effect = lower value 1.01 | locus YNL197C, strain WHI3, stronger effect = lower value 1.01 | locus YNL224C, strain SQS1, stronger effect = lower value 0.993 | locus YNL322C, strain KRE1, stronger effect = lower value 1.02 | locus YOR083W, strain WHI5 (second series), stronger effect = lower value 1.05 | locus YPL241C, strain CIN2, stronger effect = lower value 1.01

CC(C)(CO)[C@@H](O)C(=O)NCCCO
inactive: locus YHR030C, strain SLT2, stronger effect = lower value 1.09 | locus YHR079C, strain IRE1, stronger effect = lower value 0.97 | locus YJL095W, strain BCK1, stronger effect = lower value 1.01 | locus YJR066W, strain TOR1, stronger effect = lower value 0.936 | locus YLR113W, strain HOG1, stronger effect = lower value 0.968 | locus YNL183C, strain NPR1, stronger effect = lower value 0.932 | locus YOR231W, strain MKK1, stronger effect = lower value 0.998 | locus YPL256C, strain CLN2, stronger effect = lower value 0.988
